Results on 28 compounds are retold here after PubChem BioAssay.

Structures are written as SMILES.

The target of the assay is Calmodulin-1 (Homo sapiens) (UniProt P0DP23). The assay can be described thus: calcium-bound CALM1 binders on microarrays, profiling panel, artefact control for SMM control-protein annotation, biochemical, small-molecule microarray, Cy5-labelled CALM1, plus calcium (AID 1112).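 Also: score merges spot fluorescence with signal to noise from triplicate slides.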 Conditions: Cy5-CALM1 binding fluorescence, higher = more signal.
As to `COC(=O)c1nc2oc1CC[C@@H](CO)NC(=O)N(C)Cc1cnnn1C[C@H](Cc1ccccc1)NC2=O`, the composite z-score was -0.319.

Take `CCOC(=O)C1=CC[C@@H](c2cccc(Cl)c2)N(S(=O)(=O)c2ccc(C)cc2)C1`: the composite z-score is 0.573.

For `C=C(COC)/C(=C/C[C@H](OC(=O)c1ccncc1)c1ccccc1OCCO)c1cnc2ccccc2c1`, the composite z-score is -0.857.

Regarding `C[C@@H]1ON(c2ccc(C(=O)OC(C)(C)C)cc2)[C@H](c2ccc(O)cc2)[C@H]1C(=O)N1C(=O)OC[C@H]1Cc1ccccc1`, the composite z-score came out at 0.307.

Consider `CC(C)N1C(=O)C[C@@](C(=O)NCCCN(C)C)(c2ccc([N+](=O)[O-])cc2)[C@H]1c1ccc(CO)cc1`, for which the composite z-score is -0.774.

As for `COC(=O)C(CC#Cc1ccc2c(c1)[C@]1(C(=O)N2)[C@H](C(=O)N2CCN(c3ncccn3)CC2)[C@H]2C(=O)O[C@H](c3ccccc3)[C@H](c3ccccc3)N2[C@@H]1c1ccc(OCCO)cc1)C(=O)OC`, the composite z-score came out at 0.245.

With `CN(C)CCCNC(=O)[C@@]1(C)c2ccccc2C(=O)N(Cc2ccccc2)[C@H]1c1ccc(CO)cc1`, the composite z-score was -1.12.

Take `CC(C)C(=C=CC[C@H](O)c1cccc(OCCO)c1)C[C@H](O)c1cc(Cl)cc(Cl)c1O`: the composite z-score is -0.698.

Take `COCCCNC(=O)[C@@]1(Cc2ccccc2N=[N+]=[N-])N=C(c2ccc(OCCCO)cc2)O[C@H]1c1ccccc1`: the composite z-score is -0.257.

As for `COc1ccc([Si](C)(C)[C@@H]2[C@@H](CC(=O)N3Cc4ccccc4C[C@H]3CO)O[C@]3(C(=O)N(Cc4cccc(N5C(=O)c6cccc7cccc5c67)c4)c4ccccc43)[C@H]2C)cc1`, the composite z-score came to 1.46.

Consider `COc1ccc([Si](C)(C)[C@@H]2[C@@H](CC(=O)N(CCO)Cc3ccccc3)O[C@]3(C(=O)N(Cc4cccc(N5CCOC5=O)c4)c4ccccc43)[C@H]2C)cc1`, for which the composite z-score is -0.44.

`CC(=O)c1ccc(C(O)C2C=CC3C(=O)N(c4ccccc4)C(=O)C3N2Nc2ccc(C#N)cc2)cc1` (stereo not drawn): the composite z-score was 0.586.

Turning to `COC1OC[C@]2(C)[C@H]3C4=C(CN2C(=O)OC(C)(C)C)[C@H](C)C(CO)C(CO)C4CC[C@@H]13` (stereo partly drawn), the composite z-score is 1.39.

Take `COCCCNC(=O)[C@@]1(Cc2ccccc2CN=[N+]=[N-])N=C(c2ccc(OCCCO)cc2)O[C@H]1c1ccccc1`: the composite z-score stood at 0.475.

Turning to `COc1cc(CO)cc(I)c1O[C@H]1C=C(C(=O)NCCO)C[C@@H](NCc2ccc(F)cc2)[C@@H]1O`, the composite z-score was -0.918.

Take `C=CCC(OC(C)=O)[C@@H]1[C@@H](N(Cc2cccc3ccccc23)C(=O)Cc2ccc(F)cc2)c2cc(OCCCO)ccc2N1C(=O)c1ccc2ccccc2n1` (stereo partly drawn): the composite z-score amounted to 0.398.

Take `[N-]=[N+]=Nc1ccccc1[C@H]1OC(c2ccc(OCCCO)cc2)=N[C@@]1(Cc1ccccc1)C(=O)N1CCCCC1`: the composite z-score was determined as 0.735.

For `O=C(NCc1ccccc1)[C@@H]1c2ccccc2C(=O)N(Cc2ccccc2C(F)(F)F)[C@H]1c1ccc(CO)cc1`, the composite z-score was -0.317.

On to `CC=CC(O)C1C=CC2C(=O)N(c3ccccc3)C(=O)C2N1Nc1ccccc1F` (stereo not drawn), for which the composite z-score stood at 0.213.

Consider `O=C1O[C@H](c2ccccc2)[C@H](c2ccccc2)N2[C@H]1[C@@H](C(=O)O)[C@]1(C(=O)Nc3ccc(C#CC4=CCCCC4)cc31)[C@H]2c1ccc(O)cc1`, for which the composite z-score is -0.283.

Consider `C=CCOC(=O)[C@H]1[C@@H]2C(=O)O[C@@H](c3ccccc3)[C@@H](c3ccccc3)N2[C@@H](c2ccc(OCCOC(=O)[C@@H]3C[C@@H]4C(=O)N5CCC[C@H]5C(=O)N4[C@@H]3c3ccc(O)cc3)cc2)[C@]12C(=O)Nc1ccc(I)cc12`, for which the composite z-score is 0.29.

For the compound `CCCC[C@@H]1C[C@H]1[C@@H](NC(=O)c1ccccc1)c1ccc(C(F)(F)F)cc1`, the composite z-score came to 0.87.

Take `C=C(C)c1cc2c(c(CCCCCC)n1)[Si](C(C)C)(C(C)C)OC2`: the composite z-score worked out at 0.603.

For `COC(=O)[C@@]1(Cc2ccc(OC)cc2)[C@@H]2C(=CC(=O)[C@H]2CC(=O)C(=O)N(C)C)CN1C(=O)c1ccccc1`, the composite z-score is 0.775.

With `COC(=O)c1cn(C[C@@H](Cc2ccccc2)NC(=O)N[C@H](CO)CCc2oc(C(C)=O)c(C(=O)OC)c2C(=O)OC)nn1`, the composite z-score is -0.616.

In the case of `COCCOC(=O)N1C(=O)[C@@]2(c3cc(C#CC4(O)CCCCCC4)ccc31)[C@H](c1ccc(O)cc1)N1[C@H](c3ccccc3)[C@H](c3ccccc3)OC(=O)[C@H]1[C@@H]2C(=O)NC[C@H](O)c1ccccc1`, the composite z-score came to 0.524.

As to `C=C(C)C1CCC(C(O)C2C=CC3C(=O)N(C)C(=O)C3N2N2CCCCC2)CC1` (stereo not drawn), the composite z-score was determined as 0.763.

For the compound `CC(C)(C)N1CC=CC23O[C@@H]4C=CCOC(=O)[C@@H]4[C@H]2C(=O)N(CCCCCCO)[C@@H]3C1=O` (stereo partly drawn), the composite z-score was -0.123.
